TRPML1 agonist: qHTS for Agonists of the Human Mucolipin Transient Receptor Potential 1 (TRPML1); Mucolipin-1 (Homo sapiens), Q9GZU1; TRPML1-expressing cells, Ca2+ dye fluorescence, FDSS; activation, % (concentration not given with the values); actives 0.12% (n = 410,000); AID 624414, 2012; in the data active = activation above about 50%; inconclusive = mostly about 30% to 49%; also: 0% is about no effect
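Calcium fluorescence on an FDSS kinetic reader gave the read-out. Tet-induced TRPML1-DL cells were plated overnight, dye-loaded (Ca8 with quencher, 45-90 min, room temperature, dark), then read 110 s after compound addition, and again 110 s after 4uM final 54-4 (EC80).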
TRPML1 blocker: qHTS for Inhibitors of the Human Mucolipin Transient Receptor Potential 1 (TRPML1) | TRPML1-inducible cells, Ca2+ dye fluorescence, FDSS; active compounds read low; inhibition of EC80 agonist-evoked calcium signal | activity change, negative = inhibition, % (test concentration not listed) | actives 0.02% (n = 390,000) | AID 624415, 2012; in the data active = activity change below about -50%; inconclusive = between about -30% and that limit;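 also: stimulus is agonist 54-4 at its EC80 concentration; % is scaled to controls: 0 for no effect and ±100 for the full control effect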
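Tet-induced TRPML1-DL cells loaded with Ca8 no-wash calcium dye were read kinetically on FDSS. Compound addition was followed by EC80 agonist 54-4 (4 uM final); inhibition was read over 110 s.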
TRHR PAM: qHTS for Small Molecule Agonists and Allosteric Enhancers of Human TRH Receptor: Primary Screen for Enhancers. TRHR cells, fluo-8 calcium fluorescence, EC20 TRH enhancement. enhancement, % at 2 µM. actives 0.66% (n = 360,000). Thyrotropin-releasing hormone receptor (Homo sapiens), P34981; in the data active = enhancement above about 30%; also: 0% is about no effect
Target sequence (P34981 whole entry, looked up): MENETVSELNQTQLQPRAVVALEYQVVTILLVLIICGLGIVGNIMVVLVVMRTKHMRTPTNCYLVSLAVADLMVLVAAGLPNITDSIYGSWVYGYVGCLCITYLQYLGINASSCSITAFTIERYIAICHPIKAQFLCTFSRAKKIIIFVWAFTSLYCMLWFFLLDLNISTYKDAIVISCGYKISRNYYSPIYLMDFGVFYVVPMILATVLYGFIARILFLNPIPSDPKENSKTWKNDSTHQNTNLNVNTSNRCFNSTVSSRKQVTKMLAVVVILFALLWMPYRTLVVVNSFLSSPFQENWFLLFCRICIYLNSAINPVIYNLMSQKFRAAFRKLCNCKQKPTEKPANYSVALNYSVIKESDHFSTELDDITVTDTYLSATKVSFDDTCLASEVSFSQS
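TRHR-expressing cells loaded with fluo-8 calcium dye were read kinetically (ex 480/em 530) during compound addition, then stimulated with an EC20 of TRH (10 nM final). Enhancement of the Gq-mediated intracellular calcium response was scored.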
TRPV1 PAM: HTS Assay for Compounds that Act as Potentiators of the Vanilloid Receptor 1; Transient receptor potential cation channel subfamily V member 1 (Homo sapiens), Q8NER1; TRPV1-expressing cells, Fluo-8 calcium influx, capsaicin EC20 potentiation; potentiation, % at 8.33 µM; actives 0.02% (n = 320,000); AID 540277, 2011; in the data active = potentiation above about 80%; inconclusive = between about 30% and that limit; also: 0% is about no effect
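TRPV1-expressing cells were cultured overnight at 35.5C and loaded with Fluo-8 calcium dye for 40 to 90 min at room temperature. After a 10 s baseline, compound was added and calcium influx was read kinetically for 3 min (ex 480/em 520 nm).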
TRPV1 ag: HTS Assay for Compounds that Act as Agonists of the Vanilloid Receptor 1. TRPV1-expressing cells, Fluo-8 calcium influx, agonist mode. activation, % at 8.33 µM. actives 0.19% (n = 320,000). Transient receptor potential cation channel subfamily V member 1 (Homo sapiens), Q8NER1. AID 540275, 2011; in the data active = activation above about 80%; inconclusive = between about 30% and that limit; also: 0% is about no effect
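Cells expressing TRPV1 were dye-loaded with Fluo-8 and read kinetically: 10 s baseline, 3 min after compound (agonist portion), then 2 min after EC20 capsaicin (allosteric enhancer portion). Calcium-bound dye fluorescence at 480/520 nm.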
TRHR ag: qHTS for Small Molecule Agonists and Allosteric Enhancers of Human TRH Receptor: Primary Screen for Agonists | Thyrotropin-releasing hormone receptor (Homo sapiens), P34981 | TRHR cells, calcium flux fluo-8, FDSS agonist mode | activation, % at 2 µM | actives 0.18% (n = 360,000) | AID 493084, 2011; in the data active = activation above about 30%; also: 0% is about no effect
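Fluo-8-loaded TRHR cells; 10 s baseline, compound added, kinetic Ca2+ fluorescence read 1/s, agonist mode.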
Starred values were filed as active, the others as inactive; ? = inconclusive; . = no result shown; ! = a repeat was not active. A selection: hits, their analogues and other compounds. The true share with any hit is near 0.99%.

SMILES	TRPML1 agonist	TRPML1 blocker	TRHR PAM	TRPV1 PAM	TRPV1 ag	TRHR ag
O=C(NCc1ccco1)c1cccc(S(=O)(=O)N2CCCCC2)c1	0	0	1	0	2	0
Cn1nnnc1Sc1ncnc2scc(-c3ccc(N)cc3)c12	.	.	9	.	.	-1
CC(Oc1ccc(Cl)cc1)C(=O)Nc1ccccc1N1CCOCC1 (configuration not stated)	74*	-5	.	.	.	.
NC(=O)CCC(=O)N1CCCC(C(=O)c2ccc(C(F)(F)F)cc2)C1 (configuration not stated)	0	-12	3	13	6	0
Cc1csc(NC(=O)c2ccc(COc3ccccc3)o2)n1	1	14	30*	-3	3	-1
Cc1ccc2oc(C(=O)N3CCC(c4nc5ccccc5s4)CC3)c(C)c2c1	54*	-12	-6	.	.	1
Cn1c(/C(C#N)=C/c2ccc(O)cc2)nc2ccccc21	.	.	4	-23	?	1
O=C(Nc1cccc(OCc2cc(=O)n3c4c(sc3n2)CCCC4)c1)c1ccc(F)cc1	-1	6	4	.	.	-2
Cc1cc2c(NC(=O)Nc3ccc(C(F)(F)F)cc3)cccc2nn1	0	19	7	-3	82*	1
O=C(CCNC(=O)c1ccc([N+](=O)[O-])cc1)NCCC1=CCCCC1	0	5	0	0	1	0
C=CCN(CC=C)C(=O)C1c2ccccc2Oc2ccccc21	0	-2	.	.	.	.
CN(CC(=O)O)c1ccc(C=O)cc1	0	.	.	.	.	.
O=C(COc1ccccc1C(=O)Nc1ccccc1)Nc1ccccc1Cl	0	.	.	.	.	.
O=[N+]([O-])c1ccc(O/N=[N+](\[O-])N2CCCCC2)c([N+](=O)[O-])c1	1	34	.	.	.	.
Cc1ccc(CNC(=O)C(=O)NCC2OCCN2S(=O)(=O)c2ccc(Br)cc2)cc1 (configuration not stated)	3	-3	31*	-22	0	1
CCN(CC)c1ccc(/C=C(/C#N)c2nc3ccc(C)cc3[nH]2)c(OC(C)C)c1	0	-16	16	-7	85*	83*
CCc1nc(Nc2ccc(O)cc2)c2oc3ccccc3c2n1	3	48	-7	-6	?	-1
COc1ccc(CN(C(=O)c2snc(C(N)=O)c2N)C(C(=O)NC2CCCC2)c2ccc(OC)cc2)cc1 (configuration not stated)	0	-20	7	5	4	-1
Cc1ccc(C(=O)Nc2ccc3c(c2)OCO3)cc1Cl	.	.	8	-9	?	1
Cc1cccc(C)c1NC(=O)C1CCCN(S(=O)(=O)c2c(C)noc2/C=C/N(C)C)C1 (configuration not stated)	-1	8	-3	.	.	-1
CC(C)(C)n1ncc2c(=O)n(Cc3cccc(C(F)(F)F)c3)cnc21	1	0	.	.	.	.
COC(=O)C1=C(C)NC(=O)NC1c1c(O)ccc2ccccc12 (configuration not stated)	0	12	35*	5	-3	0
Cc1ccc2[nH]c(=O)c3cc(C(=O)N(CCCOC(C)C)Cc4ccco4)sc3c2c1	3	8	42*!	1	13	2
C[C@H]1CN(S(=O)(=O)c2ccc3c(c2)OCCO3)CCN1S(=O)(=O)c1c(F)cccc1F	.	.	39*	.	.	-1
Cn1c2cc(C=O)sc2c2cnn(Cc3ccccc3F)c(=O)c21	.	.	4	.	.	-1
SMILES	TRPML1 agonist	TRPML1 blocker	TRHR PAM	TRPV1 PAM	TRPV1 ag	TRHR ag
O=C(/C=C/c1ccc(Cl)cc1)NCc1ccncc1	1	3	-2	-7	82*	-1
Cc1ccc(NC(=O)c2nc(S(=O)(=O)Cc3ccccc3F)ncc2Cl)cc1C	1	.	.	.	.	.
COCCNC(=O)CCc1c(C)nc2c(c(C)nn2-c2ccc(C)cc2)c1C	1	-12	1	7	85*	0
CCc1nc2ccccc2n2c(-c3ccc(C)cc3)c3c(=O)n(C)c(=O)n(C)c3c12	0	-2	-4	.	.	0
Cc1csc[n+]1CC(=O)c1ccc(I)cc1	0	.	.	.	.	.
Cc1ccccc1-c1nc(CN2CCC(C(=O)NCc3ccc(F)cc3)CC2)c(C)o1	0	-10	44*	.	.	0
Cc1ccc(C(=O)NCCNS(=O)(=O)c2ccccc2)cn1	0	7	39*	0	-1	0
C1=C(c2ccc(-c3ccccc3)cc2)Nc2ncnn2C1c1ccco1 (configuration not stated)	69*	2	13	24	12	30*
O=C(COC(=O)c1ccc(F)cc1)NCC1CCCCC1	2	4	.	.	.	.
NCCC(=O)N1c2ccccc2Sc2ccc(Cl)cc21	?	-11	-33	-18	23	50*
Cc1cc(C)cc(Nc2ncnc3nc[nH]c23)c1	1	-1	-2	-6	?	1
CC(C)(C)c1ccc(C(=O)Nc2ccc(S(N)(=O)=O)cc2)cc1	0	-3	-3	-2	86*	2
O=C(Nc1cc(Cl)cc(Cl)c1)C1CCC(=O)N1Cc1ccccc1Cl (configuration not stated)	-1	-8	40*	6	-3	-1
CC(C)(C)CC(C)(C)N=C1Nc2ccc(Cl)cc2N[C@]12C[C@H]1CCCC(=O)N3CC[C@@H](C2)[C@@H]13	0	.	.	.	.	.
CCOc1ncccc1C(=O)OCC(=O)NCCc1ccccc1	1	30	31*	8	-5	0
Cc1cc2c(s1)c1cnn(Cc3ccccc3Br)c(=O)c1n2C	.	.	-2	.	.	-2
COc1ccc(/C=C(/NC(=O)/C=C/c2ccccc2)C(=O)O)cc1	-1	16	34*	15	-5	0

Screening results as filed in PubChem.
